From PubChem BioAssay come the findings set out here.

One test concerns the target Albumin (Bos taurus) (UniProt P02769). As to the kind of experiment: compounds binding labelled BSA control protein – biochemical, small-molecule microarray, Alexa647 label, 635/667 nm fluorescence, artefact control for SMM control protein annotation, profiling panel (AID 1118).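 Also: score merges 667 nm emission intensity and signal-to-noise per printed compound spot.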 To be noted: BSA-A647 binding, fluorescence 635 nm, higher = more signal.
The nature of test [1]: probe aXIP binding to arrayed compounds – biochemical, NeuroSMM set, 635/667 nm fluorescence, primary screen (AID 1119).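 Also: probe is the protein aXip251-270 applied at 1 µg/mL to compound-printed slides; binding of probe to printed compounds measured as 667 nm fluorescence plus signal to noise.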 To be noted: small-molecule microarray, higher = more signal, called active from +8 up or from −8 down.
Test [2] can be described thus: probe aNOTCH3 binding on compound microarray – biochemical, small-molecule microarray, 635/667 nm fluorescence, primary screen (AID 1120).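 Also: probe is a biotin-tagged antibody raised against NOTCH3 rather than NOTCH3 protein; score merges spot fluorescence near 667 nm with spot signal to noise.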 To be noted: higher = more signal.
Test [3] can be described thus: probe aNOTCH2 binding on compound microarray – biochemical, small-molecule microarray, 635/667 nm fluorescence, primary screen (AID 1121).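 Also: score merges feature fluorescence read at 667 nm with its signal to noise.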 The following applies: higher = more signal.
For test [4], the target named is Carbonic anhydrase 2 (Homo sapiens) (UniProt P00918). As to the kind of experiment: compounds binding carbonic anhydrase 2 – biochemical, small-molecule microarray, Alexa647-labelled CAII, profiling panel (AID 1122). To be noted: CAII-A647 binding fluorescence, higher = more signal.
Test [5] can be described thus: COS7 lysate on small-molecule microarray, probe aHis, 635 nm (AID 1123).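 Also: z-score combines 667nm fluorescence intensity with signal-to-noise per printed compound spot.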 The following applies: COS7 cell lysate, fluorescence, higher = more signal.
Test [6] can be described thus: probe aLAP1 signal on lysate-treated microarray – cell lysate, small-molecule microarray, COS7 lysate, primary screen (AID 1124).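 Also: lysate comes from COS7 cells expressing LAP1 and is applied at 0.3 µg/mL; score merges spot fluorescence near 667 nm with signal-to-noise over triplicate slides.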 The following applies: probe aLAP1, fluorescence, higher = more signal.
For the next test, the system named is Sam68 (KHDRBS1). Kind of test: compounds binding KHDRBS1 protein – biochemical, small-molecule microarray, 635 nm fluorescence, primary screen (AID 1125).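 Also: score merges 667 nm channel intensity with signal to noise over triplicate slides.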 The following applies: higher = more signal.
The subject of test [7] is Chordin-like protein 2 (CHRDL2). Kind of test: compounds binding chordin-like 2 – biochemical, small-molecule microarray, 635 nm fluorescence, primary screen (AID 1126).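 Also: printed compound slides probed with Chrdl2 protein at 4 µg/mL for 1 h at 4 C; score merges 667 nm emission intensity with signal to noise over three replicate slides.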 To be noted: fluorescence 635 nm, higher = more signal.
The target of test [8] is Concanavalin-A (Canavalia ensiformis) (UniProt P02866). Kind of test: compounds binding concanavalin A lectin – biochemical, small-molecule microarray, Alexa647 label, 635 nm, artefact control for SMM control protein annotation, primary screen (AID 1127).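 Also: z combines 667 nm emission intensity with signal-to-noise across three replicate slides.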 To be noted: ConA-A647 binding fluorescence, higher = more signal.
Sequence of Concanavalin-A (Canavalia ensiformis) (P02866 whole entry, looked up): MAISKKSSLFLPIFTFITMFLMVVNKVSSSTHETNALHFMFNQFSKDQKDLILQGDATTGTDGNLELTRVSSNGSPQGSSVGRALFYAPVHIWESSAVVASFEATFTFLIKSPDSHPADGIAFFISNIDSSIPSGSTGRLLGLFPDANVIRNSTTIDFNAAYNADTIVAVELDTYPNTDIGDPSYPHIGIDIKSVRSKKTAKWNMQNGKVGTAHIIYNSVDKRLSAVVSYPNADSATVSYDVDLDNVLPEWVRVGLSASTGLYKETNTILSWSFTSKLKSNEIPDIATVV
Test [9] is described as follows: compounds binding Alexa647 anti-His antibody – biochemical, small-molecule microarray, 635 nm fluorescence, artefact control for SMM control protein annotation, primary screen (AID 1128).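 Also: score merges feature fluorescence with signal-to-noise for each printed compound spot.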 The following applies: higher = more signal.
In test [10] the test system is Human papillomavirus type 1a E7 protein (residues 1-88). As to the kind of experiment: HPV1a E7 small-molecule binders, primary screen, biochemical, small-molecule microarray, residues 1-88, 635 nm (AID 1129). To be noted: small-molecule microarray binding, fluorescence 635 nm; higher = more signal.
Test [11] addresses Focal adhesion kinase 1 (Homo sapiens) (UniProt Q05397). As to the kind of experiment: PTK2 protein binding on printed compound slides – biochemical, small-molecule microarray, 635/667 nm fluorescence, BSA, DTT, primary screen (AID 1130).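 Also: composite of spot emission at 667 nm and signal to noise over triplicate slides.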 The following applies: 635 nm fluorescence, higher = more signal.
Test [12] relates to Fibrinogen (Alexa647-labelled). Kind of test: Alexa647-fibrinogen binding to printed small molecules – biochemical, small-molecule microarray, 635/667 nm fluorescence, artefact control for SMM control-protein annotation, profiling panel (AID 1131).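 Also: z-score merges 667 nm fluorescence with per-spot signal-to-noise over triplicate slides.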 To be noted: fibrinogen-A647 binding fluorescence, higher = more signal.
The target of test [13] is Follistatin (Homo sapiens) (UniProt P19883). Kind of test: FST protein binding to printed compounds – biochemical, small-molecule microarray, 635/667 nm fluorescence, primary screen (AID 1132). To be noted: 635 nm fluorescence, higher = more signal.
Sequence of Follistatin (Homo sapiens) (P19883 whole entry, looked up): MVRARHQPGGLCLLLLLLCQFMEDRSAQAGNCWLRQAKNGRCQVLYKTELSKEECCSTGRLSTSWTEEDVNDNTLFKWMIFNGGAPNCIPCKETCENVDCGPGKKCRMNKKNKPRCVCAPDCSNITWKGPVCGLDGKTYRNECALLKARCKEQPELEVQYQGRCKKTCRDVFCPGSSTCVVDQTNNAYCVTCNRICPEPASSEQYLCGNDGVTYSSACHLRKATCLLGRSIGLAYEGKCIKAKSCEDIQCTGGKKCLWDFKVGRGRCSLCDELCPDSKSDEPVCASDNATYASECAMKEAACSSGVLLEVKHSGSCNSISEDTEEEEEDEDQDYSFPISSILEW
Test [14] concerns the target Fibroblast growth factor 2 (Homo sapiens) (UniProt P09038). Kind of test: basic fibroblast growth factor binding to printed compounds – biochemical, small-molecule microarray, 635/667 nm fluorescence, primary screen (AID 1133). To be noted: FGF2, fluorescence 635/667, higher = more signal.
Test [15] can be described thus: JC-1 mitochondrial potential readout, lung cancer cells – cell-based, A549, JC-1 fluorescence, basal, 24 h, 100 nL, profiling panel (AID 1138).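 Also: A549 lung adenocarcinoma cells under basal conditions with no added stimulus; test concentration not given here.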 To be noted: higher = more signal.
A further test concerns Lefty1. Kind of test: Lefty1 protein binding to printed compounds – biochemical, small-molecule microarray, 635/667 nm fluorescence, primary screen (AID 1139). To be noted: fluorescence 635/667, higher = more signal.
Test [16] concerns wheat germ agglutinin (Triticum aestivum), Alexa647-labelled. As to the kind of experiment: Alexa647-WGA lectin binding to printed small molecules – biochemical, small-molecule microarray, 635/667 nm fluorescence, artefact control for SMM control-protein annotation, profiling panel (AID 1140).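 Also: score merges 667 nm feature emission with signal to noise over triplicate slides.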 The following applies: WGA-A647 binding, 635 nm fluorescence, higher = more signal.
The target of test [17] is Luciferin 4-monooxygenase (Photinus pyralis) (UniProt P08659). As to the kind of experiment: inhibition of purified Photinus pyralis luciferase – biochemical, luminescence, purified enzyme, 2006 set, primary screen (AID 1141).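 Also: cell-free assay with purified firefly luciferase at 100 ng per well in PBS; test concentration not given here.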 The following applies: purified firefly luciferase, SteadyGlo luminescence, 30 min; higher = more signal, called active from +8 up or from −8 down.
Sequence of Luciferin 4-monooxygenase (Photinus pyralis) (P08659 whole entry, looked up): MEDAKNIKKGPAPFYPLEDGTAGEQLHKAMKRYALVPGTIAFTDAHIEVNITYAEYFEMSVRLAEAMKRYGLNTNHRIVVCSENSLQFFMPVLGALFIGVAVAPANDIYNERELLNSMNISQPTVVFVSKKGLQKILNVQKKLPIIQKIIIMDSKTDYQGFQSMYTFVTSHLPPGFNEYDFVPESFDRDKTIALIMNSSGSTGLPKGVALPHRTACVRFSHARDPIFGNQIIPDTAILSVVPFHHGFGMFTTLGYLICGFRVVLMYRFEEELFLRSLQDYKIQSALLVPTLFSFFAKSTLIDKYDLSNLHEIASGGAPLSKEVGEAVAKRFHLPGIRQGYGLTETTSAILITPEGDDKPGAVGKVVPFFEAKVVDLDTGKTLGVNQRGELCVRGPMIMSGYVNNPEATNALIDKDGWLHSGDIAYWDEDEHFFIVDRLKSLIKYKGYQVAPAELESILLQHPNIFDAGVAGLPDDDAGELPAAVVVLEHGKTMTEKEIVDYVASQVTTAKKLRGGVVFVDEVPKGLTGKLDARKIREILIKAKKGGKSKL

SMILES strings stand for the structures. The source made the active and inactive calls.

Sequence of Albumin (Bos taurus) (P02769 whole entry, looked up): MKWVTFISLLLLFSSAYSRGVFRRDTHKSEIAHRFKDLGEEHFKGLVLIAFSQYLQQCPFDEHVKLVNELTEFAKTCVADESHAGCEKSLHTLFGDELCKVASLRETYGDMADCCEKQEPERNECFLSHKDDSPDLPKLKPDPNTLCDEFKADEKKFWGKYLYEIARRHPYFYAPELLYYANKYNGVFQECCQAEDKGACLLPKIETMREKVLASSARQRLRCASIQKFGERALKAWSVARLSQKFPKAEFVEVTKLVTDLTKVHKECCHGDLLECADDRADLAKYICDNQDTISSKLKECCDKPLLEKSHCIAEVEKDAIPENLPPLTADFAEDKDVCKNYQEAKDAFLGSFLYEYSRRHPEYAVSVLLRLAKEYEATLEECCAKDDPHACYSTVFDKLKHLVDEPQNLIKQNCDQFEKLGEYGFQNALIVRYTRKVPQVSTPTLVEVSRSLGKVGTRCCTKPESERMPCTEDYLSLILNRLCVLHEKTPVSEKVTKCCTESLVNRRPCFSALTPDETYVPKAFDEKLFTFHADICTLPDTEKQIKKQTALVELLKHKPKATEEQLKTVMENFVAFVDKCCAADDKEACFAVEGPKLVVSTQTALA
Sequence of Fibroblast growth factor 2 (Homo sapiens) (P09038 whole entry, looked up): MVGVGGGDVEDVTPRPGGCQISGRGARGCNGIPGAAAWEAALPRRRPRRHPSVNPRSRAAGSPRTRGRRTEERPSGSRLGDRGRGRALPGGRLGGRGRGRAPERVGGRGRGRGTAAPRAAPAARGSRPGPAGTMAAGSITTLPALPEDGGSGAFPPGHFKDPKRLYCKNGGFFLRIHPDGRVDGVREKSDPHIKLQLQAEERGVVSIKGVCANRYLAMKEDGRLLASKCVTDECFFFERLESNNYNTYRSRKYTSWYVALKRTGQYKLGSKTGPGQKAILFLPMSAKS
Sequence of Focal adhesion kinase 1 (Homo sapiens) (Q05397 whole entry, looked up): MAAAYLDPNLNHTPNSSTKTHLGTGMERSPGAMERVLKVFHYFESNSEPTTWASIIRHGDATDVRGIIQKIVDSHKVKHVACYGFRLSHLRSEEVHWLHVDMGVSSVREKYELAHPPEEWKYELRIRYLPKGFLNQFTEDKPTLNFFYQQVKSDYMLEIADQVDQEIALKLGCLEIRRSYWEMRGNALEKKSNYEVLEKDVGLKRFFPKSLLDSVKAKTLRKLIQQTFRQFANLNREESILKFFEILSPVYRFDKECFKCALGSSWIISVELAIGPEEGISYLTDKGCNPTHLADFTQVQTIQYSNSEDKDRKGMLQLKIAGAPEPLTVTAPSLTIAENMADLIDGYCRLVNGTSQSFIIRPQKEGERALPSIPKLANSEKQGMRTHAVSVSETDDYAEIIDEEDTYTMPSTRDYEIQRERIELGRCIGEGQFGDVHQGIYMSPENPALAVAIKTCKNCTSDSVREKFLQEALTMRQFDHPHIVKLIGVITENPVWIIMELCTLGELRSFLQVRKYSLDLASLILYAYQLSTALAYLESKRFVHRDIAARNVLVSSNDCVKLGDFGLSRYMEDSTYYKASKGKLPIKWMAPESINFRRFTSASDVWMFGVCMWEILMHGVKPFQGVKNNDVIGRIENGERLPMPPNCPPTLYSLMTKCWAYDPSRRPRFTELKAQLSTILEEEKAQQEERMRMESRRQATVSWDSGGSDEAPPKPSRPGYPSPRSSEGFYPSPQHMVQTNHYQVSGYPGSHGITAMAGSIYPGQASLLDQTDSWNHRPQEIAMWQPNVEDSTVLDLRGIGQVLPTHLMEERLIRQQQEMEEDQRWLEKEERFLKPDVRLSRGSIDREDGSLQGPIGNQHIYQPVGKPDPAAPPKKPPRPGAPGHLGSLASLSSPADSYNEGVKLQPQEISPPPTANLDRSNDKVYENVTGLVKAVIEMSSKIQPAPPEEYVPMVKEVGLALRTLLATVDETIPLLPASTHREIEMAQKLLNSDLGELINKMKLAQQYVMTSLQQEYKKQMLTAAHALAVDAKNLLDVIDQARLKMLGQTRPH

`O=C1O[C@@H](c2ccccc2)[C@@H](c2ccccc2)N2[C@@H](c3ccccc3OCCO)[C@]3(C(=O)Nc4ccc(C#CC5(O)CCCCCC5)cc43)[C@@H](C(=O)NC[C@H](O)c3ccccc3)[C@H]12`: the composite z-score with Albumin (Bos taurus) is 0.644; in [2] it was 0.638; in test [3] it was 0.0062; in test [4], 0.244; in [5] it was 2.29; in test [6], 0.146. For the same molecule, the composite z-score in the test with Sam68 (KHDRBS1) is 1; in test [7], -0.134; in test [8], 0.622; in [9], 1.82; in test [10] it was 1.2; in test [11], 1.03. Also, the composite z-score was -0.51 in test [12]; 1.17 in test [13]; 0.106 in [14]; 1.54 with Lefty1; 1.21 in test [16]. The composite Z-score in test [1] is 1.17 (inactive). Moreover, the z-score in test [15] is -1.15; in [17], -0.215 (inactive).

Take `C[n+]1ccc2ccc(O)cc2c1`: the composite z-score in the test with Albumin (Bos taurus) was -0.567; in [2], -0.0044; in [3], -0.102; in test [4], 0.596; in test [5], 0.403; in test [6] it was 0.854. Besides, the composite z-score is 0.14 in the test with Sam68 (KHDRBS1); 1.27 in [7]; 0.369 in [8]; 1.81 in test [9]; -0.495 in test [10]; 0.132 in test [11]. The composite z-score is -0.399 in [12]; 1.37 in [13]; 1.68 in test [14]; 1.54 in the test with Lefty1; -0.37 in test [16]. The composite Z-score in [1] is -0.269 (inactive). Further, the z-score was -0.924 in test [15] and 0.591 (inactive) in test [17].

For the molecule `C=CC[C@@]1(C(=O)OC)N=C(c2ccc(OCCCO)cc2)O[C@@H]1c1ccccc1CN=[N+]=[N-]`, the composite z-score with Albumin (Bos taurus) was -0.13; in test [2] it was 0.0419; in test [3], -0.102; in [4] it was 0.586; in test [5] it was 1.48; in test [6] it was -0.11. Moreover, the composite z-score stood at 0.38 in the test with Sam68 (KHDRBS1); 0.373 in [7]; 0.518 in [8]; 0.78 in test [9]; 0.996 in test [10]; 0.242 in [11]. Besides, the composite z-score in test [12] is 0.0758; in test [13], 1.05; in test [14], 0.0452; in the test on Lefty1 it was 0.543; in test [16], -0.0321. Further, the composite Z-score in [1] was -0.169 (inactive). Moreover, the z-score in [15] was 0.00108; in test [17], 0.668 (inactive).

`C=C(COC)C(=O)CC[C@@H](OC(=O)c1ccccc1-c1ccccc1C(=O)O)c1ccc(CO)o1`: the composite z-score in the test with Albumin (Bos taurus) was -0.651; in test [2], -0.154; in test [3], -0.0817; in test [4], 0.309; in test [5], 1.77; in test [6] it was 0.447. In addition, the composite z-score in the test on Sam68 (KHDRBS1) came out at 0.504; in test [7], 1.24; in test [8], 0.865; in test [9], 1.73; in [10], 0.339; in test [11], 0.0109. For the same molecule, the composite z-score in test [12] is -0.363; in [13] it was 1.05; in test [14] it was 1.81; in the test on Lefty1 it was 1.56; in test [16], -0.407. Moreover, the composite Z-score in [1] was 0.082 (inactive). In addition, the z-score was -0.789 in test [15] and -3.78 (inactive) in [17].

Take `O=C1NC(=O)C2C1C=CC(C(O)c1cccs1)N2Nc1ccccn1` (stereo not given): the composite z-score with Albumin (Bos taurus) was 0.426; in test [2], 0.118; in [3] it was -0.0826; in test [4], 0.803; in test [5], 1.21; in test [6] it was 0.0919. The composite z-score with Sam68 (KHDRBS1) is 0.248; in [7] it was 0.129; in [8], 0.766; in test [9], 1.23; in test [10] it was 0.532; in [11] it was -0.374. The composite z-score in test [12] was 0.725; in test [13], 0.131; in [14] it was 0.0343; with Lefty1, 0.0773; in test [16], -0.0456. The composite Z-score in test [1] is 0.32 (inactive). Also, the values for the z-score in test [15] and in [17] were 0.543 and -1.68 (inactive), respectively.

In the case of `C[C@H]1C2[C@H](Cc3ccccc3)NC(=O)[C@]23C(=O)N[C@H](Cc2ccccc2)C(=O)N[C@H](Cc2ccccc2)C(=O)NC/C=C/CCC/C=C/C3[C@@H]2O[C@]12C` (stereo not given in full), the composite z-score with Albumin (Bos taurus) is 0.63; in test [2], -0.246; in test [3], -0.115; in [4] it was 0.312; in [5] it was 1.25; in test [6], 0.338. Besides, the composite z-score was found to be 0.179 with Sam68 (KHDRBS1); 0.8 in test [7]; 0.472 in [8]; 0.896 in test [9]; 1.18 in test [10]; 0.0256 in [11]. In addition, the composite z-score in test [12] stood at 0.304; in test [13] it was 1.08; in test [14] it was 0.519; in the test on Lefty1 it was 1.56; in test [16] it was 0.756. In test [1], the composite Z-score was 0.312 (inactive). In addition, the values for the z-score in [15] and in test [17] were -0.256 and -3.27 (inactive), respectively.
